{"source": "PubChem BioAssay AID624046", "about": "(National Center for Advancing Translational Sciences (NCATS), 2012)", "note": "Records with an inconclusive call do not appear. Unmarked numbers belong to inactive results. Activity calls are given as the source filed them. The call rests on the fitted dose curve; in most records, active means well fitted inhibition curve with a large enough effect; inconclusive means small, poorly fitted or top-dose-only effect; inactive means flat fitted curve, though single readings scatter."}
{"biological_target": "Dual specificity tyrosine-phosphorylation-regulated kinase 1B (Homo sapiens) (UniProt Q9Y463)", "sequence (Q9Y463 whole entry, looked up)": "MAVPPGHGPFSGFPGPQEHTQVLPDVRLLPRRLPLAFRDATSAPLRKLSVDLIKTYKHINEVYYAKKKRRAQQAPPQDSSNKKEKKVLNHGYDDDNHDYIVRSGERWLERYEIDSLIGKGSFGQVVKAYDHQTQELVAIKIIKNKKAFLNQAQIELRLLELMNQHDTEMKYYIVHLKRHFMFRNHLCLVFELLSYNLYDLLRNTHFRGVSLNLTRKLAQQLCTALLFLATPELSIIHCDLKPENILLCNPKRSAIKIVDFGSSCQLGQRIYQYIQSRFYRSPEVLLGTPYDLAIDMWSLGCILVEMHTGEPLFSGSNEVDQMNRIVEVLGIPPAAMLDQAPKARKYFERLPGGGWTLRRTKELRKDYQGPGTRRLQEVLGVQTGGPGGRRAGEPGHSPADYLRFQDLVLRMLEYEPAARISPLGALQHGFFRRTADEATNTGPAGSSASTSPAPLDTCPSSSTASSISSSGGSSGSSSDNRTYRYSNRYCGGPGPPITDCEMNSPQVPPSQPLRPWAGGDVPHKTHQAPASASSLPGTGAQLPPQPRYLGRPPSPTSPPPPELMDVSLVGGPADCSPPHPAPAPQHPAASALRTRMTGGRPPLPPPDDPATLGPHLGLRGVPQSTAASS", "experiment": "Reaction Biology data for inhibitors of DYRK1B: Probe SAR", "conditions": "Reaction Biology DYRK1B kinase assay, 10 uM ATP; series mostly up to 10 µM; activity change, negative = inhibition: at the top concentration", "from_the_text": "Alternative splicing of pre-mRNAs plays a major role in the regulation of eukaryotic gene expression. Alternative splicing is now thought to be one of the primary reasons for the complexity of higher organisms leading to an average of three protein isoforms per gene. Aberrant splicing can lead to a number of diseases and is known to play a role in rare genetic diseases such as progeria syndrome. Hutchinson-Gilford Progeria Syndrome (HGPS) is a pediatric premature aging disease caused by a spontaneous mutation in the lamin A/C (LMNA) gene due to a single point mutation in the lamin A gene effecting 1 in 4 million people. To identify both specific splicing modulators of the lamin A gene as well as general splicing modulators, a cell-based HTS assay was developed using a minigene reporter system (AIDs, 1459 & 1487). […] This AID summarizes the characterization of lead compounds in Dyrk1b. NIH Molecular Libraries Probe Production Centers Network [MLPCN] NIH Chemical Genomics Center [NCGC] MLPCN Grant: MH084827 Assay Submitter (PI): Tom Misteli\nCompound IC50s were determined at Reaction Biology (http://www.reactionbiology.com) with ten concentration points starting at 10 uM in the assay using a 3-fold dilution series. The control compound staurosporine was also tested in the 10-dose IC50 mode with the same 3-fold serial dilution, again starting at 10 uM. All kinase reactions were performed using 10 uM ATP in the assay. 100% activity was taken from kinase reactions with DMSO alone (the vehicle used for compound stock solutions).", "units": {"activity change, negative = inhibition": "%"}}
{"compound": "Clc1cc(Cl)cc(CNc2ncncc2-c2ccc3c(c2)OCO3)c1", "Potency": "1.16 µM (active)"}
{"compound": "Cc1nc(CNc2ncnc3ccc(-c4ccc5c(c4)OCO5)cc23)cs1", "Potency": "0.176 µM (active)"}
{"compound": "Clc1ccc(CNc2nccc(-c3ccc4cn[nH]c4c3)n2)cc1Cl", "Potency": "0.599 µM (active)"}
{"compound": "COc1ccc(-c2ccnc(NCc3ccc(Cl)c(Cl)c3)n2)cc1OC", "activity change, negative = inhibition": -27.3}
{"compound": "c1cncc(CNc2nccc(-c3ccc4[nH]ncc4c3)n2)c1", "Potency": "0.0929 µM (active)"}
{"compound": "COc1cccc(-c2ccnc(NCc3ccc(Cl)c(Cl)c3)n2)c1", "activity change, negative = inhibition": -45.4}
{"compound": "c1cc(-c2ccc3c(c2)OCO3)nc(Nc2ccc3c(c2)OCO3)n1", "Potency": "0.0419 µM (active)"}
{"compound": "Clc1ccc(CNc2nccc(-c3ccc4[nH]ncc4c3)n2)cc1Cl", "Potency": "0.125 µM (active)"}
{"compound": "FC(F)(F)c1cc(Br)cc(Nc2nccc(-c3ccc4c(c3)OCO4)n2)c1", "Potency": "0.137 µM (active)"}
{"compound": "Clc1ccc(CNc2ncncc2-c2ccc3c(c2)OCO3)cc1Cl", "activity change, negative = inhibition": -48.5}
{"compound": "Clc1cc(Cl)cc(CNc2nccc(-c3ccc4c(c3)OCO4)n2)c1", "Potency": "0.0071 µM (active)"}
{"compound": "c1cncc(CNc2ccnc(-c3ccc4cn[nH]c4c3)n2)c1", "Potency": "0.829 µM (active)"}
{"compound": "Clc1ccc(CNc2ccnc(-c3ccc4[nH]ncc4c3)n2)cc1Cl", "Potency": "0.514 µM (active)"}
{"compound": "c1cncc(CNc2nccc(-c3ccc4c(c3)OCO4)n2)c1", "Potency": "0.012 µM (active)"}
{"compound": "COc1ccc(-c2ccnc(NCc3ccc(Cl)c(Cl)c3)n2)cc1", "Potency": "0.411 µM (active)"}
{"compound": "c1nc(NCC2CCCO2)c2cc(-c3ccc4c(c3)OCO4)ccc2n1", "note": "(stereo unspecified)", "Potency": "0.141 µM (active)"}
{"compound": "Cc1nc(CN(C)c2ncnc3ccc(-c4ccc5c(c4)OCO5)cc23)cs1", "Potency": "0.0164 µM (active)"}
{"compound": "Cc1c(-c2ccnc(NCc3ccc(Cl)cc3)n2)sc(=O)n1C", "Potency": "0.0516 µM (active)"}
{"compound": "Cc1c(-c2ccnc(NCc3cccnc3)n2)sc(=O)n1C", "Potency": "0.0311 µM (active)"}
{"compound": "c1cncc(CNc2ncncc2-c2ccc3c(c2)OCO3)c1", "activity change, negative = inhibition": -43.5}
{"compound": "O=[N+]([O-])c1cc(Nc2nccc(-c3ccc4c(c3)OCO4)n2)cc(C(F)(F)F)c1", "Potency": "0.027 µM (active)"}
{"compound": "Brc1ccc(CNc2nccc(-c3ccc4c(c3)OCO4)n2)cc1Br", "Potency": "0.112 µM (active)"}
{"compound": "Cc1nc(CN(C)c2ncnc3ccc(-c4ccc5[nH]ncc5c4)cc23)cs1", "Potency": "0.0895 µM (active)"}
{"compound": "Brc1cc(Br)cc(CNc2nccc(-c3ccc4c(c3)OCO4)n2)c1", "Potency": "0.0182 µM (active)"}
{"compound": "c1cncc(CNc2ccnc(-c3ccc4[nH]ncc4c3)n2)c1", "Potency": "0.178 µM (active)"}
{"compound": "Clc1ccc(CNc2nccc(-c3ccc4c(c3)OCO4)n2)cc1Cl", "Potency": "0.0378 µM (active)"}
{"compound": "COc1cccc(-c2ccnc(NCc3ccc(Cl)cc3)n2)c1", "Potency": "6.78 µM (active)"}
{"compound": "FC(F)(F)c1cccc(Nc2nccc(-c3ccc4c(c3)OCO4)n2)c1", "Potency": "0.0181 µM (active)"}
{"compound": "Clc1ccc(CNc2nccc(-c3ccc4c(c3)OCCO4)n2)cc1Cl", "Potency": "0.0548 µM (active)"}
{"compound": "COc1ccc(-c2ccnc(NCc3ccc(Cl)cc3)n2)cc1", "Potency": "0.871 µM (active)"}
{"compound": "Clc1ccc(Nc2nccc(-c3ccc4c(c3)OCO4)n2)cc1", "Potency": "0.884 µM (active)"}
